Compounds without any hit were thinned out: in the full panel of roughly 83,000, 20% have a hit.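 Plates (96-well) were seeded with cells, treated with compound at one concentration, and incubated for 48 hours before percent growth was determined.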 Unmarked numbers belong to inactive results. Calls of active or inactive are those of the source.

The subject of this assay is OVCAR-3 ovarian. In words: NCI-60 one-dose screen, 48 h (100 = growth as untreated, 0 = no growth, -100 = all killed). Particulars: 10 µM unless noted. The method, then:
Growth inhibition of the OVCAR-3 human tumor cell line is measured as a screen for anti-cancer activity. Cells are grown in 96 well plates and exposed to the test compound for 48 hours. Compounds are tested at a single concentration, which is 10^-5 M for most compounds. The reported endpoint is percent growth (GI% or GIPRCNT), where numbers from 0 - 100% represent growth inhibition, and numbers from -100% - 0 represent cell death. For example, a value of 40 represents 60% growth inhibition. A value of 0 means no net growth occurred over the course of the experiment. A value of -40 indicates 40% of cells at the beginning of the experiment died by the end of the experiment. A value of -100 means all cells are dead at the end of the experiment.
NCI-60 Human Tumor Cell Lines Screen was performed using the standard one-dose NCI protocol, which is described in more detail at https://dtp.cancer.gov/discovery_development/nci-60/default.htm.
Compounds with GIPRCNT values below 10 were considered active. Activity score was based on GIPRCNT using the following formula: […]
Score is 0 for GIPRCNT values of 100 or above, 50 for GIPRCNT values of 0, and 100 for GIPRCNT values of -100.
Regarding `NS(=O)(=O)c1ccc(-n2nc(-c3ccc(Cl)cc3)ccc2=O)cc1`, the growth is 106%.

Regarding `O=C(Nc1ccc(Cl)c(Cl)c1)Nc1ccc(Cl)c([N+](=O)[O-])c1`, the growth was 6.38% (active). The result for `COc1ccc(Cl)cc1NC(=O)c1cc2c([nH]1)-c1nc(NC(=O)C(C)(C)C)sc1CC2` reads 32.8%; that for `CC1CCC(C(C)C)C(NN)C1` (stereo not given), 113%. The result for `O=C(Nc1ccc(-n2ccc3c(NC(=O)c4ccccc4)nccc32)cc1)Nc1cccc(C(F)(F)F)c1` reads 15.2%; that for `O=C(c1ccccc1)[C@H]1[C@@H]2CCCN2[C@]2(C(=O)Nc3ccc(F)cc32)[C@]12C(=O)Nc1ccccc12`, 83.7%; that for `COc1ccc(-c2nn(-c3ccc(NC(=O)Nc4ccc(Cl)c(C(F)(F)F)c4)cc3)cc2-c2ccncc2)cc1Cl`, -1.59% (active). The result for `Cc1cc(NCCN(C(C)C)C(C)C)nc(/N=C(\N)Nc2ccc(Cl)c(C(F)(F)F)c2)n1` reads -73.6% (active); that for `Fc1cccc(F)c1C#Cc1ccc2cccnc2c1`, 83.5%; that for `C#CC(=O)/C=C/CCCCCCC#CC(=O)CCC(=O)C#CCCCCCC/C=C/C(=O)C#C`, 7.03% (active). As for `Cc1c(F)cccc1NC(=O)c1sc2nc3c(cc2c1N)CCCCC3`, the growth was 34.6%. For the compound `COc1ccc2c(c1)nnn1c3ncccc3c(N=O)c21`, the growth was -91.3% (active). With `CC(C)(C)OC(=O)N1CC(Cn2cc(C(F)(F)F)c3c(Cl)ncnc32)C1`, the growth was -49.9% (active).

As to `NC(=S)NNC1CCCCC1`, the growth is 110%. The result for `CC(C)C1(C(C)C)NC(=O)NC1=O` reads 110%. On to `O=C(Nc1ccc(-n2cc(-c3ccncc3)c(-c3ccc(O)c(Cl)c3)n2)cc1)Nc1ccc(Cl)c(C(F)(F)F)c1`, for which the growth was 1.16% (active). Take `COc1ccc(/C=C2/C(=O)Nc3cc(Cl)c(-c4csc(N)n4)cc32)cc1`: the growth was 17%. With `COc1ccc(-n2c(-c3ccc(NC(=O)CCCl)cc3)nnc2-c2cc(OC)c(OC)c(OC)c2)cc1` the figure was 4.58% (active). For the compound `O=c1cc(Cl)[nH]c(=O)[nH]1`, the growth was 109%. With `COc1ccc(-c2[nH]c3ccccc3c2/C=C(\C#N)S(=O)(=O)c2ccccc2)cc1` the figure was -35.7% (active); with `O=C(Nc1ccc(-n2ccc3c(NC(=O)c4ccccc4)nccc32)cc1)Nc1ccc(Cl)c(Cl)c1`, -79.6% (active).

With `CCCc1nn2c(CCC(=O)c3nc4ccc([N+](=O)[O-])cc4[nH]3)nnc2s1`, the growth is 109%. Take `CCCCN(CCCC)c1ccc(C(=N)c2ccc(N(C)C)cc2)cc1`: the growth was -74.3% (active).

As to `CC(CN(C)C)CN1c2ccccc2CCc2ccccc21` (stereo not given), the growth was 111%.

As for `CC(=O)c1cc2c(N)c(C(=O)Nc3cccc(Cl)c3)sc2nc1C`, the growth was 92.8%. The result for `NC(CSC(c1ccccc1)(c1ccccc1)c1ccc(F)cc1)C(=O)O` (stereo not given) reads -39.5% (active); that for `CCC(C)Nc1ccc(N)cc1` (stereo not given), -42.9% (active). As to `COc1ccc(-c2c(NC(=O)Nc3ccc(Cl)c(C(F)(F)F)c3)cnn2-c2ccc(S(N)(=O)=O)cc2)cc1`, the growth is 25.4%. With `CS(=O)(=O)Nc1cccc(-c2ccc3ncnc(Nc4ccc(F)c(Cl)c4)c3c2)c1` the figure was 25.9%; with `CCOC(=O)c1noc2c1CCc1cn(Cc3cc(OC)cc(OC)c3)cc1-2`, 103%. With `COc1ccc(C2CC(c3cc(Cl)c(C)cc3OC)=NN2c2ccc(S(N)(=O)=O)cc2)cc1OC` (stereo not given) the figure was 103%; with `C=CCOc1ccc(/C(Cl)=N/N=C(\Cl)c2cc(OC)c(OC)c(OC)c2)cc1`, 77.1%. Take `CC(=O)N[C@@H](CNC(=O)c1cc(NC(=O)c2cc(NC(=O)c3cc(NC(=O)c4nccn4C)cn3C)cn2C)cn1C)CC(=O)Nc1cn(C)c(C(=O)Nc2cc(C(=O)Nc3cc(C(=O)Nc4cc(C(=O)NCCCN(C)CCCNC(=O)c5cccc(C(=O)O)c5)n(C)c4)n(C)c3)n(C)c2)n1`: the growth is 102%. With `CN(C)CCCOc1c(Br)cc(/C=C/C(=O)N(C)CCc2cc(Br)c(OCCCN(C)C)c(Br)c2)cc1Br` the figure was 75.7%; with `O=C1COc2ccccc2C(=O)N1CCCCN1CCCCC1`, 110%. For `CCc1ccc(C2=C/C(=C/c3ccc(Cl)cc3)C(=O)N2CCc2ccc(S(N)(=O)=O)cc2)cc1`, the growth is 23.6%. Take `CCCCOc1c(N)cc(Cl)cc1C(=O)OCCN(CC)CC`: the growth is 108%. With `NC(=O)C1=C[C@H]2[C@H]3C=C[C@@]2(O)C(=O)O[C@@H]3O1` the figure was 16.8%. With `O=c1nc(N2CCOCC2)oc2c(-c3cccc4ccccc34)cccc12` the figure was 85.8%.

`O=C1OC(c2ccc(-c3ccccc3)cc2)=C/C1=C/C=C/c1ccccc1`: the growth is 99.3%.

The values are drawn from PubChem BioAssay (NCI).
